# Columns and labels:
# Experiment in all cases: PBM binding z-score (relative to random genomic background probes); higher = stronger binding; sequences stand for … in GC…GCGATTGACAGCGTAGAATGAAGG
# [1] = tested on: FXR:RXRa (NR concentration 270 nM, RXRa partner concentration 90 nM)
# Outline: (§1)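 Each nuclear receptor dimer, without ligand, was incubated for 1 h on custom Agilent 4×180K protein-binding microarrays. Binding was detected with antibodies against each partner (one per run), and scanned fluorescence was regression-normalized. The binding z-scores are referenced to random human genomic background probes.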
# [2] = tested on: LXRa:RXRa (NR concentration 270 nM, RXRa partner concentration 90 nM)
# Outline: as §1
# [3] = tested on: LXRa homodimer (NR concentration 270 nM)
# Outline: as §1
# [4] = tested on: LXRb:RXRa (NR concentration 270 nM, RXRa partner concentration 90 nM)
# Outline: as §1
# [5] = tested on: LXRb homodimer (NR concentration 270 nM)
# Outline: as §1
# [6] = tested on: PPARa:RXRa (NR concentration 270 nM, RXRa partner concentration 90 nM)
# Outline: as §1
# [7] = tested on: PPARg:RXRa (NR concentration 180 nM, RXRa partner concentration 90 nM)
# Outline: as §1
# [8] = tested on: PPARg:RXRa 270nM:90nM, anti-RXR (NR concentration 270 nM, RXRa partner concentration 90 nM)
# Outline: as §1
# [9] = tested on: PPARg:RXRa 30nM:10nM, anti-RXR (NR concentration 30 nM, RXRa partner concentration 10 nM)
# Outline: as §1
# [10] = tested on: PPARg:RXRa 90nM:30nM, anti-RXR (NR concentration 90 nM, RXRa partner concentration 30 nM)
# Outline: as §1
# [11] = tested on: PPARg:RXRa DBDmut IVT, anti-RXR (DBD mutation: RXRa K156A/R161A, NR concentration 270 nM, RXRa partner concentration 90 nM)
# Outline: as §1
# [12] = tested on: PPARg:RXRa IVT, anti-PPARg (NR concentration 270 nM, RXRa partner concentration 90 nM)
# Outline: as §1
# [13] = tested on: PPARg DBDmut:RXRa IVT, anti-PPARg (DBD mutation: PPARg1 K132A/R137A, NR concentration 270 nM, RXRa partner concentration 90 nM)
# Outline: as §1
# [14] = tested on: PPARg DBDmut IVT, anti-PPARg (DBD mutation: PPARg1 K132A/R137A, NR concentration 270 nM)
# Outline: as §1
# [15] = tested on: PPARg homodimer (NR concentration 180 nM)
# Outline: as §1
# [16] = tested on: PXR:RXRa (NR concentration 270 nM, RXRa partner concentration 90 nM)
# Outline: as §1
# [17] = tested on: PXR homodimer (NR concentration 270 nM)
# Outline: as §1
# [18] = tested on: RARa:RXR (NR concentration 270 nM, RXRa partner concentration 90 nM)
# Outline: as §1
# [19] = tested on: RARa homodimer (NR concentration 270 nM)
# Outline: as §1
# [20] = tested on: RARb:RXRa (NR concentration 270 nM, RXRa partner concentration 90 nM)
# Outline: as §1
Sequence,PBM binding z-score [1],PBM binding z-score [2],PBM binding z-score [3],PBM binding z-score [4],PBM binding z-score [5],PBM binding z-score [6],PBM binding z-score [7],PBM binding z-score [8],PBM binding z-score [9],PBM binding z-score [10],PBM binding z-score [11],PBM binding z-score [12],PBM binding z-score [13],PBM binding z-score [14],PBM binding z-score [15],PBM binding z-score [16],PBM binding z-score [17],PBM binding z-score [18],PBM binding z-score [19],PBM binding z-score [20]
CGTCCAAGGTCAATGTCAGTGAAAGAGACTCGAA,6.7,4.8,0.641,3.88,1.05,5.35,4.26,4.46,1.3,2.57,2.67,3.14,-0.322,-0.37,2.27,3.36,1.18,3.8,0.639,4.85
CCAGACAGGTGAGAAGGTAGCTCAGCCTCGATTA,-0.337,-0.342,-0.166,-0.33,-0.763,0.0761,0.0523,0.0588,-0.801,-0.121,0.778,0.189,-0.969,-0.906,0.136,-0.331,-0.00345,-0.134,0.0537,0.327
TCATATAAGTAAACAGGTGAAAGTCCGTAAGTTA,1.27,1.25,0.422,1.2,0.0139,1.55,1.32,2.57,4.41,3.57,3.11,1.31,0.554,1.07,1.13,1.09,0.507,1.19,1.75,0.383
GATACAGGGTCCGCTAGAGGCCAGAGTATGGAAA,-0.588,-0.752,-0.713,-1.11,-1.38,-0.848,0.112,-0.726,-0.417,-1.24,-1.31,-0.762,-1.66,-1.32,-0.788,-0.821,-0.331,-0.782,-1.34,0.181
TCTCGGAGTACACGAAAGGTCAGAGCTCGACATC,2.31,3.69,2.03,3.2,-0.426,3.55,1.78,3.53,2.52,3.11,1.42,1.77,0.689,0.21,1.29,4,-0.3,4.04,-0.148,3.79
ATCTCTAGGTAAAGTCCAGTGAAAGATCGATAGA,0.403,0.465,0.0712,-0.241,1.11,0.175,0.232,0.48,0.421,0.165,2.45,1.54,1.13,0.971,0.584,-0.13,0.187,-0.113,0.971,0.414
TCTTGTTGATCAGCAGGTTAAGAAAGCTGGCCAA,0.582,0.423,-0.308,0.784,-0.493,0.727,-0.682,1.17,2.56,1.66,1.56,0.0637,-0.302,-0.327,-0.0408,0.332,-0.115,0.447,-0.41,0.288
CCGAGTAGGTTATGGGTCATTCAGGCAACGGTGA,2.41,2.13,0.794,2.57,0.212,4.37,7.07,6.9,5.78,6.93,3.95,4.54,-0.0117,-0.483,1.77,2.17,0.442,3.06,1.09,2.3
CGTCAAGGTTCAACTAAGGTAACGTAAAGCACGC,5.26,4.66,1.12,2.96,0.335,4.18,2.49,2.73,0.464,1.82,-0.0468,0.857,-0.137,-0.827,1.13,3.96,0.241,3.05,0.652,3.14
CGAACTAGTTCAGAACAGGACAGTGAAGGATGAT,0.0852,-0.165,-0.0634,-0.449,-0.667,-0.356,0.524,-0.523,-0.163,-0.675,-0.157,-0.211,0.34,0.0845,-0.297,0.137,0.378,0.131,-0.252,0.618
TCATATAGGTACTACAGGTGAAAGTCGGCATCTA,0.842,1.92,0.924,1.03,0.0353,1.4,0.768,2.18,3.93,2.89,2.86,1.16,0.618,1.02,0.506,0.663,0.0757,0.847,0.606,0.472
CCTGCTAGGTCAATGGTCAGATAAAGCAGCTCGC,2.9,2.29,0.316,1.61,-0.124,3.15,4.67,5.1,2.77,4.96,4.27,4,-0.328,-0.659,1.01,0.646,-0.497,1.44,0.218,3.65
ACTTACGGGTCAACGAGGTTATAGTACGCGTATA,6.84,5.12,1.1,4.53,0.951,5.76,5.66,5.72,2.24,4.29,3.12,4.22,1.99,1.76,2.88,5.39,4.31,5.61,1.04,4.13
TCATATAGGTACAGGTGAAAGTCGAACGATATGA,0.652,0.533,-0.0804,0.777,-0.304,1.62,1.23,2.41,3.76,2.76,2.01,1.83,1.45,1.06,0.632,0.509,-0.0466,0.718,0.84,0.896

# — the supplement of paper PMC6555819
